# The panel holds about 83,000 compounds, 20% with a hit somewhere; the sample as a whole holds those more often.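 Values shown are percent growth following 48 h exposure of cells in 96-well plates to a single concentration of compound; below 10 was considered active.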 Unmarked numbers belong to inactive results. The source made the active and inactive calls.
# System: HCC-2998 colon
# Test: NCI-60 one-dose screen, 48 h (100 = growth as untreated, 0 = no growth, -100 = all killed)
# Conditions: 10 µM
row,Structure (SMILES),growth
1,COc1ccc(-c2nc(-c3nc4ccc(Cl)cc4[nH]3)c3ccccn23)cc1,69.3%
2,O=C(O)c1ccc(P(=O)(O)O)c([N+](=O)[O-])c1,111%
3,CC(=O)O[C@]1(C)CC[C@H]2[C@H](CNCCc3ccc(Cl)cc3)C(=O)O[C@@H]2C2=C(C)C(=O)C[C@H]21,94.6%
4,COc1ccc(Cl)cc1-n1nnc(-c2nc3ccccc3[nH]2)c1N,93.4%
5,O=C1/C(=C\c2ccc(F)cc2)CN(C(=O)c2ccccc2)C/C1=C\c1ccc(F)cc1,16.4%
6,CCC(=O)N1C/C(=C/c2ccc(Cl)cc2)C(=O)/C(=C/c2ccc(Cl)cc2)C1,-89.3% (active)
7,COc1cc(C2CC(c3ccc(Nc4ccnc5cc(Cl)ccc45)cc3)=NN2c2ccc(Cl)cc2)cc(OC)c1OC (stereo not drawn),55.4%
8,COc1cc(NC(=O)CCSc2nc3ccc(C)cc3c(=O)n2Cc2ccccc2)cc(OC)c1OC,112%
9,COc1cc(Nc2ncnc(Nc3ccc4c(n3)NC(=O)C(C)(C)O4)n2)cc(OC)c1OC,79.1%
10,C[C@@H]1C=C2C(=O)O[C@@H]3CC[C@H](C1)[C@]23O,99.9%
11,N#CCCN1C/C(=C/c2ccc(Cl)cc2)C(=O)/C(=C/c2ccc(Cl)cc2)C1,-84.6% (active)
12,Cc1[nH]nc2c1C(c1cnn(C)c1)C(C#N)=C(N)O2 (stereo not drawn),110%
13,O=C(Nc1nc2ccc(F)cc2s1)c1cc(-c2ccc(F)cc2)n2nc(-c3ccccc3)cc2n1,99.8%
